# Results as given in PubChem BioAssay.
# Active and inactive are the calls of the source.
# Columns and labels:
# [1] = optical density shifts of acrAB sulA E. coli – strain DRC41, OD650, 48 h, E. coli filamentation inducer project, primary screen (AID 1152); conditions: higher = more signal, called active from +8 up or from −8 down;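 note: E. coli MC1000 strain DRC41 lacking acrAB efflux pump and sulA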
# [2] = probe aLefty1 binding on compound microarray – biochemical, small-molecule microarray, 635/667 nm fluorescence, primary screen (AID 1153); conditions: higher = more signal;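 note: score merges spot fluorescence with signal-to-noise ratio from the scanned slide images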
# [3] = plasmodial surface anion channel blockers, osmotic lysis – cell-based, P. falciparum Indochina, OD700, 1 h, primary screen (AID 1154); conditions: P. falciparum Indochina infected RBC osmotic lysis, higher = more signal, called active from +8 up or from −8 down
# [4] = plasmodial surface anion channel blockers, osmotic lysis – cell-based, P. falciparum Indochina, OD700, 2 h, primary screen (AID 1155);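 note: lysis reports solute entry through the parasite surface anion channel PSAC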; conditions: P. falciparum Indochina infected erythrocytes, higher = more signal, called active from +8 up or from −8 down
# [5] = changes in parasitized red cell lysis, either direction – P. falciparum Indochina, OD700, 3 h, PSAC antagonist project, primary screen (AID 1156); conditions: P. falciparum-infected erythrocytes, osmotic lysis, higher = more signal, called active from +8 up or from −8 down
# [6] = plasmodial surface anion channel blockers, osmotic lysis – cell-based, P. falciparum Indochina, OD700, 18 h, primary screen (AID 1157); conditions: P. falciparum Indochina infected erythrocytes, osmotic lysis OD700, 18 h; higher = more signal, called active from +8 up or from −8 down
# [7] = S6 kinase pathway phospho-S6 level changes – cell-based, A549, cytoblot, luminescence, serum-stimulated, primary screen (AID 1158); conditions: 5 h, higher = more signal;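 note: serum-stimulated A549 lung adenocarcinoma cells; signal is phosphorylated S6 detected by cytoblot immunostaining with HRP secondary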
# [8] = target: NADPH oxidase 2 (Homo sapiens) (UniProt P04839); assay: compounds shifting NOX2 Amplex Red fluorescence – cell-based, HEK293-NOX2, PMA-stimulated, NOX inhibitor project, primary screen (AID 1159); conditions: 45 min, higher = more signal, called active from +8 up or from −8 down; note: test concentration not given here
# Sequence of NADPH oxidase 2 (Homo sapiens) (P04839 whole entry, looked up): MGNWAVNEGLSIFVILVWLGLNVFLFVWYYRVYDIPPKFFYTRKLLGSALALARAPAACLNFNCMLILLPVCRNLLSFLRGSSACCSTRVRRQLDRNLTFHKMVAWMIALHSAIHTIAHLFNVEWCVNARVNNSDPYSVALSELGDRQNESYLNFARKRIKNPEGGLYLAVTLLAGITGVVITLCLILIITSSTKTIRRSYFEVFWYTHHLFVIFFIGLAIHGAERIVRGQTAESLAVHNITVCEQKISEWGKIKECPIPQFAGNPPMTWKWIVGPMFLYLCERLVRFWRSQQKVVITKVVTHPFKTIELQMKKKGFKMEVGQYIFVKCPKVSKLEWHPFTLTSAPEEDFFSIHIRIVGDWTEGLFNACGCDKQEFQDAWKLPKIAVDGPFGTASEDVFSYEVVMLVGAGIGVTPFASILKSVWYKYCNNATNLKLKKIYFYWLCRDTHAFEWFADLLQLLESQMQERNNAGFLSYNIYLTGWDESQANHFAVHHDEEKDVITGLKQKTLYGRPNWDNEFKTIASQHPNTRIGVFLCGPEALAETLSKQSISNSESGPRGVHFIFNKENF
# [9] = target: NADPH oxidase 4 (Homo sapiens) (UniProt Q9NPH5); assay: compounds shifting NOX4 Amplex Red fluorescence – cell-based, HEK293-NOX4, tetracycline-induced, NOX inhibitor project, primary screen (AID 1160); conditions: HEK293-NOX4, Amplex Red H2O2 fluorescence, 45 min; higher = more signal, called active from +8 up or from −8 down
# Sequence of NADPH oxidase 4 (Homo sapiens) (Q9NPH5 whole entry, looked up): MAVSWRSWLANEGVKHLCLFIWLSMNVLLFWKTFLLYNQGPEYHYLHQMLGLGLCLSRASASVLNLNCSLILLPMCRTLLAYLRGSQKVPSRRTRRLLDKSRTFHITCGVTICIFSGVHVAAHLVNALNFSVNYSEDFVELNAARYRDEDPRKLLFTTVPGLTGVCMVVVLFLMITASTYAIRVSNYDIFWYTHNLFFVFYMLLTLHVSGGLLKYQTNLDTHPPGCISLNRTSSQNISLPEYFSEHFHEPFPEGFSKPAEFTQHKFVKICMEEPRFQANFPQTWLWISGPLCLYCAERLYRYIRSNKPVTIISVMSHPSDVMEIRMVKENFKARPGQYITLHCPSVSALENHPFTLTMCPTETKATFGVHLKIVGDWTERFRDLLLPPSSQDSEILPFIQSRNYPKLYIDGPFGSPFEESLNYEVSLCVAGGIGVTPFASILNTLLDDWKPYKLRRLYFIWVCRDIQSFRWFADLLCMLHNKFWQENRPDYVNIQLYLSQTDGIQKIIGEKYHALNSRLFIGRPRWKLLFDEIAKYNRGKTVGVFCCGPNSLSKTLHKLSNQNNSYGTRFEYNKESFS
# [10] = target: NADPH oxidase 5 (Homo sapiens) (UniProt Q96PH1); assay: compounds shifting NOX5 Amplex Red fluorescence – cell-based, HEK293-NOX5, NOX inhibitor project, primary screen (AID 1161); conditions: HEK293-NOX5, ionomycin, 45 min, higher = more signal
# Sequence of NADPH oxidase 5 (Homo sapiens) (Q96PH1 whole entry, looked up): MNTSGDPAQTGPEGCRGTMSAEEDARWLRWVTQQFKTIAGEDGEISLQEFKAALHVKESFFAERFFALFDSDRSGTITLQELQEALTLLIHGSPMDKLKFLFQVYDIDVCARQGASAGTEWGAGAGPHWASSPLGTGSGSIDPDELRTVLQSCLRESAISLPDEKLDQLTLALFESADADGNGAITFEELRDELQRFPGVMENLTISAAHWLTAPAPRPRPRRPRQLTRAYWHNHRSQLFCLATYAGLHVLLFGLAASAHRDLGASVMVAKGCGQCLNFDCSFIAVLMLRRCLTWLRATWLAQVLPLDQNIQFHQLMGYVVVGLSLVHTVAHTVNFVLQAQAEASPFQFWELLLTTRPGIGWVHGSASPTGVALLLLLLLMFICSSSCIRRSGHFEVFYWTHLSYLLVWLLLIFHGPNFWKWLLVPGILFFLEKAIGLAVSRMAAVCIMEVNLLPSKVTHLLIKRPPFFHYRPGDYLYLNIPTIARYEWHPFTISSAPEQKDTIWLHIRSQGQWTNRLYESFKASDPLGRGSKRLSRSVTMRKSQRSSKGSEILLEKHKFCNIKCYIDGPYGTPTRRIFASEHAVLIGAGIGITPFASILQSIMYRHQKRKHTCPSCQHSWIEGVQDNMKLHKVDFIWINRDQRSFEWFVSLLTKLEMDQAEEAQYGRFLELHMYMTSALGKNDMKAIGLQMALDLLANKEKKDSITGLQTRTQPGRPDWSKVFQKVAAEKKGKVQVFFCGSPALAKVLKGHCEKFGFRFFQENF
# [11] = compound effects on lung adenocarcinoma cell viability – A549, calcein-AM fluorescence, 48 h, basal, profiling panel (AID 1162); conditions: higher = more signal; note: test concentration not given here
# [12] = compound effects on differentiated 3T3-L1 adipocyte viability – cell-based, 3T3-L1 adipocytes, calcein-AM fluorescence, 48 h, basal, profiling panel (AID 1163); conditions: 3T3-L1 adipocytes viability, higher = more signal; note: test concentration not given here
# [13] = compound effects on hepatocellular carcinoma cell viability – HepG2, calcein-AM fluorescence, 48 h, basal, profiling panel (AID 1164); conditions: higher = more signal; note: test concentration not given here
# [14] = compound effects on multiple myeloma cell viability – MM1S, calcein-AM fluorescence, 48 h, basal, profiling panel (AID 1165); conditions: higher = more signal; note: test concentration not given here
# [15] = calcein-AM signal in unstimulated myeloma cells – cell-based, calcein-AM fluorescence, 48 h, PK04 Diversity Set, profiling panel (AID 1166); conditions: RPMI8226 myeloma viability, higher = more signal;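 note: cells grown under basal conditions without added stimulus; test concentration not given here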
# [16] = JC-1 mitochondrial signal, unstimulated HepG2 cells – cell-based, JC-1 fluorescence, 24 h, 100 nL compound, profiling panel (AID 1167); conditions: HepG2 mitochondrial potential, higher = more signal; note: test concentration not given here
# [17] = JC-1 mitochondrial signal, unstimulated adipocytes – cell-based, JC-1 fluorescence, 3T3-L1 adipocytes, 24 h, 100 nL compound, profiling panel (AID 1168); conditions: JC-1 mitochondrial fluorescence, higher = more signal, called active from +8 up or from −8 down; note: test concentration not given here
# [18] = JC-1 mitochondrial signal, unstimulated myeloma cells – cell-based, JC-1 fluorescence, RPMI8226, 24 h, 100 nL compound, profiling panel (AID 1169); conditions: JC-1 mitochondrial potential fluorescence, higher = more signal; note: test concentration not given here
# [19] = JC-1 mitochondrial signal, unstimulated MM1S myeloma – cell-based, JC-1 fluorescence, 24 h, 100 nL compound, profiling panel (AID 1170); conditions: MM1S mitochondrial potential, higher = more signal; note: test concentration not given here
# [20] = resazurin metabolic signal in A549 cells – cell-based, resazurin fluorescence, 24 h, PK04 Diversity Set, profiling panel (AID 1171); conditions: A549 viability, higher = more signal, called active from +8 up or from −8 down; note: test concentration not given here
SMILES,z-score [1],composite z-score [2],z-score [3],z-score [4],z-score [5],z-score [6],z-score [7],z-score [8],z-score [9],z-score [10],z-score [11],z-score [12],z-score [13],z-score [14],z-score [15],z-score [16],z-score [17],z-score [18],z-score [19],z-score [20]
O=C1NC(=O)C2C1C=CC(C(O)C=Cc1ccc([N+](=O)[O-])cc1)N2Nc1ccccn1 (stereo not given),-0.297 (inactive),0.0457,0.273 (inactive),1.27 (inactive),0.0385 (inactive),1 (inactive),-0.831,0.258 (inactive),-2.01 (inactive),-1.52,0.183,-1.49,0.324,-0.141,-0.411,-0.249,-0.304 (inactive),0.412,0.423,-0.355 (inactive)
CO[C@H]1COC(=O)[C@@H](C)COC(=O)[C@H](Cc2ccccc2)NC(=O)CC=C[C@H]1C,-0.507 (inactive),-0.363,-0.318 (inactive),-1.31 (inactive),-0.116 (inactive),-2.15 (inactive),0.627,0.714 (inactive),0.791 (inactive),0.299,-0.0475,0.838,0.53,-0.0069,-0.602,0.756,0.906 (inactive),0.25,0.877,0.733 (inactive)
CCOC(=O)C[C@H]1[C@H](OC(=O)c2ccccc2-c2ccccc2)[C@@H](NC(=O)C2CCCCC2)c2cc(OCCCO)ccc2N1C(=O)c1ccccc1,1.99 (inactive),-0.191,1.97 (inactive),0.718 (inactive),0.217 (inactive),0.402 (inactive),-0.073,0.629 (inactive),0.936 (inactive),-1.64,-0.675,1.22,-0.294,-0.402,-1.33,3.59,0.75 (inactive),-0.545,0.109,-0.0403 (inactive)
CCOC(=O)C1=C[C@@H](c2ccccc2)N(S(=O)(=O)c2ccc(C)cc2)[C@H]1c1ccc(F)cc1,-1.15 (inactive),0.275,1.66 (inactive),1.42 (inactive),-0.101 (inactive),1 (inactive),-0.217,0.108 (inactive),0.814 (inactive),-0.291,-1.39,-0.498,-2.67,-2.06,-1.34,2.45,-1.16 (inactive),-0.118,-0.00719,1.04 (inactive)
CC(C)[Si](OCC[C@H]1O[C@]2(C(=O)N(Cc3ccccc3)c3ccccc32)[C@@H](C)[C@@H]1[Si](C)(C)O)(C(C)C)C(C)C,0.65 (inactive),-0.193,0.914 (inactive),0.799 (inactive),0.226 (inactive),0.403 (inactive),0.158,0.999 (inactive),-0.328 (inactive),0.523,-0.287,1.13,0.35,-0.64,-1.31,0.444,0.578 (inactive),-0.82,-1.51,-1.46 (inactive)
O=C(NCC(F)(F)F)[C@@H]1c2ccccc2C(=O)N(Cc2ccccc2Cl)[C@H]1c1ccc(CO)cc1,0.774 (inactive),-0.27,1.88 (inactive),0.839 (inactive),0.62 (inactive),0.157 (inactive),-0.217,-0.138 (inactive),0.22 (inactive),-0.0659,1.25,-0.0448,0.343,0.189,-0.317,1.48,-0.198 (inactive),-0.65,0.499,1.26 (inactive)
CCOC(=O)C[C@H]1[C@H](OC(=O)Cc2ccc3c(c2)OCO3)[C@@H](NC(=O)CC(C)C)c2cc(OCCCO)ccc2N1C(=O)c1ccccc1,2.39 (inactive),0.0698,0.4 (inactive),-1.02 (inactive),-0.462 (inactive),-1.5 (inactive),0.622,0.337 (inactive),0.52 (inactive),0.47,2.34,-0.148,0.978,0.532,2.13,1.78,1.58 (inactive),-0.0658,0.751,1.16 (inactive)
CO[C@@H]1COC(=O)[C@@H]2CCCN2C(=O)CC=C[C@@H](C)[C@H](OC)COC(=O)[C@@H]2CCCN2C(=O)CC=C[C@H]1C,1.11 (inactive),-0.0984,-0.0896 (inactive),0.0184 (inactive),0.11 (inactive),-0.113 (inactive),0.956,-0.353 (inactive),0.476 (inactive),0.606,0.798,0.185,1.21,0.283,0.142,-0.123,1.15 (inactive),-0.695,2.22,1.82 (inactive)
COc1ccc(-c2ccccc2[C@@H]2N[C@H](C(=O)O)CC[C@H]2C)cc1,0.522 (inactive),-0.147,0.908 (inactive),0.443 (inactive),1.42 (inactive),-0.0201 (inactive),0.305,0.653 (inactive),-1.28 (inactive),-0.431,0.212,1.63,-0.428,1.09,-0.372,0.924,0.366 (inactive),0.1,0.614,0.597 (inactive)
CO[C@H]1COC(=O)CC=C[C@H](C)[C@@H](OC)COC(=O)CC=C[C@@H]1C,1.32 (inactive),0.0962,1.35 (inactive),0.636 (inactive),0.357 (inactive),0.254 (inactive),1.26,0.59 (inactive),1.19 (inactive),0.435,1.09,0.569,1.06,0.244,0.859,1.36,0.425 (inactive),-0.36,0.758,0.99 (inactive)
COc1ccc(NN2C(C(O)c3cc(OC)c(OC)c(OC)c3)C=CC3C(=O)N(C4CCCCC4)C(=O)C32)cc1 (stereo not given),-0.413 (inactive),0.06,11.5 (active),1.74 (inactive),0.752 (inactive),0.558 (inactive),-0.241,-1.55 (inactive),-1.85 (inactive),-2.67,-0.753,-1.42,1.17,0.651,-0.177,0.861,-0.569 (inactive),0.00692,-1.78,0.239 (inactive)
